# Assay results published in PubChem BioAssay (NCI).
# This is part of a sample that, as a whole, favours compounds with a hit. Of some 83,000 tested, about 20% had one in any assay.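 Note: values are percent growth. 100 is the growth of untreated cells, values between 100 and 0 indicate rising inhibition; between -100 and 0 indicates cell death.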 A number with no mark means an inactive call. The source made the active and inactive calls. Rule for the calls: active = growth percent below 10; inactive = the rest.
# Key:
# Test in all cases: NCI-60 one-dose screen, 48 h (100 = growth as untreated, 0 = no growth, -100 = all killed)
# Details in all cases: 10 µM unless noted
# NCI-H23 lung = tested on: NCI-H23 lung
# NCI-H226 lung = tested on: NCI-H226 lung
# NCI-H322M lung = tested on: NCI-H322M lung
# HOP-62 NSCLC = tested on: HOP-62 NSCLC
# NCI-H460 lung = tested on: NCI-H460 lung
# NCI-H522 lung = tested on: NCI-H522 lung
# A549/ATCC NSCLC = tested on: A549/ATCC NSCLC
# 786-0 renal = tested on: 786-0 renal
# COLO 205 colon = tested on: COLO 205 colon
# DU-145 prostate = tested on: DU-145 prostate
# K-562 leukemia = tested on: K-562 leukemia
# MALME-3M melanoma = tested on: MALME-3M melanoma
# MDA-MB-231 breast = tested on: MDA-MB-231 breast
# RXF 393 renal = tested on: RXF 393 renal
# SF-268 CNS = tested on: SF-268 CNS
# SF-295 CNS = tested on: SF-295 CNS
# SF-539 CNS = tested on: SF-539 CNS
# UACC-257 melanoma = tested on: UACC-257 melanoma
# M14 melanoma = tested on: M14 melanoma
# HCT-15 colon = tested on: HCT-15 colon
SMILES,growth (NCI-H23 lung) [%],growth (NCI-H226 lung) [%],growth (NCI-H322M lung),growth (HOP-62 NSCLC),growth (NCI-H460 lung),growth (NCI-H522 lung),growth (A549/ATCC NSCLC),growth (786-0 renal) [%],growth (COLO 205 colon),growth (DU-145 prostate),growth (K-562 leukemia),growth (MALME-3M melanoma),growth (MDA-MB-231 breast),growth (RXF 393 renal),growth (SF-268 CNS) [%],growth (SF-295 CNS),growth (SF-539 CNS) [%],growth (UACC-257 melanoma),growth (M14 melanoma) [%],growth (HCT-15 colon)
N#CCNc1ccccc1N,86.6,101,82%,85.2%,101%,65.4%,92.2%,99,90.2%,106%,97.3%,96.2%,101%,110%,102,106%,103,98.3%,93.4,108%
NC(=O)c1ccccc1NC(=O)c1ccccc1Cl,104,105,109%,112%,114%,96.5%,98.3%,102,121%,113%,89.9%,130%,99.6%,82.1%,108,90.5%,109,88.7%,112,95.6%
O=C1/C(=C/c2ccc([N+](=O)[O-])o2)Oc2ccc(Br)cc21,74.1,98,75.6%,94.3%,107%,-66.1% (active),107%,28.3,8.53% (active),72.1%,-1.79% (active),-28.3% (active),42.8%,-29.6% (active),48.1,99.4%,88,69.1%,44.9,0.437% (active)
CC1SC(c2c(Cl)cccc2Cl)N(NC(=O)c2[nH]c3ccc(F)cc3c2-c2ccccc2)C1=O (stereo not given),48,58.5,4.84% (active),-44.6% (active),8.08% (active),69%,-1.11% (active),33.8,35.1%,24.1%,71.6%,1.97% (active),0.445% (active),26.5%,44.3,6.65% (active),71.5,93.9%,62.8,65.1%
CCC1=C(c2ccc(OC)cc2)C(C)(C)Oc2cc(O)c(CN3CCCC3)cc21,68.1,97.6,92%,71.4%,86.6%,41.5%,85.1%,59,65.9%,93.8%,19.7%,77.2%,95.8%,79.9%,88.4,51%,76.8,72%,62.1,82.2%
COc1ccc2nc(-c3ccc(-n4cncc4-c4ccc(OC)c(N)c4)cc3)sc2c1,108,108,95.3%,116%,100%,82%,93.5%,111,105%,119%,90.6%,131%,104%,113%,109,99.8%,105,109%,110,97.4%
COc1ccc(Cn2c(NCCCN(C)C)nc(=O)n(Cc3ccc(F)cc3)c2=O)cc1,103,90.7,83%,93.5%,108%,95%,110%,89.3,94.8%,99.4%,87.9%,87.9%,81.4%,83.7%,83.7,96.2%,108,92.4%,97.9,107%
CCC[C@H](N[C@@H](C)C(=O)N1[C@H](C(=O)O)C[C@@H]2CCCC[C@@H]21)C(=O)OCC,94.2,105,103%,123%,116%,102%,91.4%,103,111%,111%,116%,94.2%,90.4%,114%,105,111%,91.4,97.9%,113,99.3%
CC(C)c1ccc(C(=O)Nc2sc3c(CN(C)C)c(O)ccc3c2C(N)=O)cc1,49.1,86.9,65.5%,64.4%,72%,43.7%,33%,49.6,47.1%,51.9%,-41.3% (active),63.9%,38.5%,12.2%,69.3,61.9%,40.8,9.32% (active),18.5,-48.7% (active)
CC(=O)O[C@H]1C(=O)[C@@]2(C)C([C@H](OC(=O)c3ccccc3)[C@]3(O)C[C@H](OC(=O)[C@H](O)[C@@H](NC(=O)c4ccccc4)c4ccccc4)C(C)=C1C3(C)C)[C@]1(OC(C)=O)CO[C@@H]1C[C@@H]2O (stereo not given in full),27.9,44.8,28.1%,24.6%,7.33% (active),-25.2% (active),13.1%,17.6,1.91% (active),-36.8% (active),12.5%,57.3%,17%,-17.9% (active),30.2,-8.51% (active),13.1,45%,20,23.7%
COc1ccc2c(c1)C(=O)c1c-2c(OCCCN(C)C)nc2cc(Br)ccc12,75.5,57.2,80.7%,68%,36.2%,61.6%,24.6%,77.2,64.6%,78.5%,53.1%,69.8%,49.9%,43.7%,69,93.9%,67.6,108%,91.8,-31.3% (active)
COc1ccc(OC)c(NC(=O)c2cc3oc4ccccc4c3cc2O)c1,87.4,90.7,101%,72.4%,100%,90.6%,88.4%,93.1,88.8%,106%,86.4%,69.7%,100%,143%,87.9,92%,90.3,92%,95.7,96.7%
COc1ccccc1[C@H]1c2[nH]c3ccccc3c2C[C@H]2C(=O)N(CCCCCCC(=O)NO)CC(=O)N12,52.3,91.6,76.1%,50.2%,62.8%,10.5%,76.5%,89.4,26.9%,43.7%,11.3%,-1.09% (active),66%,65.5%,94.3,71.9%,40.2,26.5%,36.3,87.1%
Nc1nc(SCC2(CCl)COC2)c2[nH]cnc2n1,97.1,100,102%,89.7%,107%,80.2%,97.8%,99.4,106%,116%,90.6%,88.8%,104%,113%,98.5,110%,99.6,99.1%,97,99.6%
